Screens from PubChem BioAssay.
Only a selection was taken, and hits are over-represented in it overall.
Cycloheximide cs – Cycloheximide Counterscreen for Small Molecule Inhibitors of Shiga Toxin | AID 2314, 2010 | cell reporter, cycloheximide protein synthesis inhibition counterscreen | hit rate 12% among 300,000 | max response, %; in the data active = max response mostly above about 13%, no sharp cut-off; inactive = mostly below about 14%; also: read at 38.3 µM for the half of the compounds with a filed dose; 0% is about no effect
VACV Venus inh – qHTS for Stage-Specific Inhibitors of Vaccinia Orthopoxvirus: Venus Reporter Primary qHTS. Vaccinia virus Venus reporter expression, fluorescence. Potency, µM (titrated, usually from 36.5 µM), without a hit: at the top dose activity change, negative = inhibition, most hits filed as inhibitors. hit rate 0.46% among 330,000; calls by dose curve; tested in A549 cells; also: potency is read from the fitted curve at half-maximal effect; % is scaled to controls: 0 for no effect and ±100 for the full control effect; nearly all actives have a fitted effect of over 30% in size
LASV entry inh – qHTS for Inhibitors of binding or entry into cells for Lassa Virus. hit rate 1.2% among 300,000. Potency, µM (doses to about 37.9 µM), for inactives: at the highest dose activity change, negative = inhibition, actives largely listed as inhibitors. Lassa virus pseudotype entry inhibition, cell reporter; calls by dose curve; tested in HEK293 cells; also: potency is read from the fitted curve at half-maximal effect; % is scaled to controls: 0 for no effect and ±100 for the full control effect; nearly all actives have a fitted effect of over 50% in size
Marburg entry inh – qHTS for inhibitors of binding or entry into cells for Marburg Virus; AID 540276, 2011; Potency, µM (top dose mostly 37.8 µM), inactives show at the top dose activity change, negative = inhibition, hits mostly inhibitors; Marburg virus pseudotyped entry inhibition, cell reporter; hit rate 1.8% among 300,000; calls by dose curve; tested in HEK293 cells; also: potency is read from the fitted curve at half-maximal effect; % is scaled to controls: 0 for no effect and ±100 for the full control effect
Shiga inhibitor – A qHTS for Small Molecule Inhibitors of Shiga Toxin | Vero cells, Shiga toxin protein synthesis inhibition reporter | inhibition, % at 38.7 µM | hit rate 9.2% among 290,000; in the data active = inhibition mostly above about 28%, no sharp cut-off; inactive = mostly below about 43%; also: 0% is about no effect
VACV mCherry inh – qHTS for Stage-Specific Inhibitors of Vaccinia Orthopoxvirus: mCherry Reporter Primary qHTS | Potency, µM (doses to about 36.5 µM), for inactives: top-dose activity change, negative = inhibition, hits mostly inhibitors | Vaccinia virus mCherry reporter infection, fluorescence | hit rate 0.63% among 310,000; calls by dose curve; tested in A549 cells; also: potency is read from the fitted curve at half-maximal effect; % is scaled to controls: 0 for no effect and ±100 for the full control effect; nearly all actives have a fitted effect of over 35% in size
* marks the source's active call; other numbers are inactive results; i = inactive; ? = inconclusive; · = not tested or not shown; [ ] = remark or other dose.

SMILES	Cycloheximide cs	VACV Venus inh	LASV entry inh	Marburg entry inh	Shiga inhibitor	VACV mCherry inh
Cc1ccc2nc(CCc3ccc(N)cc3)[nH]c2c1	50*	4%	-1%	-19%	·	-9%
CCC(=O)Nc1ccc(C(=O)NNC(=O)Cc2ccccc2)cc1	-2	-3%	0%	11%	-6	-7%
CCOC(=O)c1snc(-c2ccc(F)cc2)c1N	35*	·	8%	?	103*	·
Cc1nc2cc(Nc3ccncc3)ccc2s1	-2	4%	-4%	-13%[46.1 µM]	-7	-8%
COc1ccccc1-c1cc(C(=O)N2CCOCC2)no1	29*	-4%	7%[46.1 µM]	?	89*	-15%
Cc1nc(SCC(=O)N2CCc3ccccc32)n[nH]1	33*	-18%	15%	7%	41	·
COCC(=O)Nc1cc(C(=O)N2CCN(c3ccccc3)C(=O)C2)cc2nc(-c3ccccc3)n(C)c12	·	-5%	·	·	·	-13%
CC(C)(C)C(=O)Cn1ncc(N2CCCC2)c(Br)c1=O	36*	2%	0%	?	138*	·
COc1ccc(CC(=O)NCc2ccc3c(c2)CCN3C(=O)c2ccc(Cl)cc2)cc1OC	·	?	11µM*	·	·	-12%
CCOC(=O)Cc1nnc(NC(=O)C2CCCCC2)s1	7	·	0%	-1%	4	·
CC(C)N=C1NN=C(c2ccc(Cl)c(Cl)c2)CS1	38*	-13%	-2%[46.1 µM]	?	102*	-17%
Fc1ccccc1N1CCN(c2ncnc3[nH]ncc23)CC1	12	8%	10µM*	5µM*	1	-12%
O=C(NNC(=O)c1ccccc1Br)c1ccc(Cl)cc1	6	-9%	30%	-2%	21	-8%
Cn1ccnc1SCC(=O)Nc1ccc(Br)cc1C(F)(F)F	22*	-13%	-2%	?	117*	-14%
CCC1CCCCN1C(=O)c1ccc2c(c1)N(Cc1cccc(Cl)c1)C(=O)c1ccccc1S2(=O)=O (stereo not given)	·	-9%	?	·	·	-9%
COc1cc(CNc2ccc3[nH]c(=O)[nH]c3c2)cc(Br)c1OCc1ccccc1F	1	?	-23%[46.1 µM]	?	-5	6.3µM*
O=C(O)C1C2CCC(C2)C1C(=O)Nc1nc2ccccc2s1 (stereo not given)	8	-16%	-3%	23%	14	-20%
Nc1ccccc1C(=O)/C=C/c1ccc2c(c1)OCO2	69*	?	?	?	116*	?
S=C(NCCc1ccccc1)N1CCCC1	·	3%	?	6%	·	-4%
O=C(O)c1ccc(-c2ccc(OS(=O)(=O)c3ccccc3F)cc2)cc1	19*	4%	·	?	65*	-4%
O=C(OCc1cnc(Cl)s1)c1ccc(Cl)cc1	-2	3%	5%	-4%	-14	·
Cc1c(/C=N\NC(=O)c2cccc(F)c2)cnn1C	45*	-7%	13%	29%	92*	-4%
Oc1ccccc1Nc1nc(NCc2ccccc2)c2ccccc2n1	9	?	?	?	25	?
N#Cc1cccc(NC(=O)COC(=O)C2CCC2)c1	·	10%	5%	-4%[46.1 µM]	·	-7%
O=C(NC(=S)N1CCc2ccccc21)c1ccccc1Br	25*	-16%	0%	5%	96*	i
SMILES	Cycloheximide cs	VACV Venus inh	LASV entry inh	Marburg entry inh	Shiga inhibitor	VACV mCherry inh
Cc1ccc(-c2cn3nc(-c4ccccc4)c(-c4ccccc4)nc3n2)cc1	16*	-8%	?	?	45	-23%
COc1ccc(/C=N/NC(=O)c2cccnc2)cc1	31*	·	·	·	121*	·
Cc1ccc(C(=O)Cn2nnc3ccccc32)cc1C	69*	-10%	?	?	140*	-17%
O=C(Cn1ncc(Cl)c(Cl)c1=O)c1ccc(Cl)cc1	21*	4%	?	2.9µM*	32*	-13%
CCN(CC)c1ccc(/C=C/c2ccnc3ccccc23)cc1	·	46%	·	·	·	21%
O=C(Nc1ccc(Cl)cc1)/C(=C/c1ccc([N+](=O)[O-])cc1)c1nc2ccccc2s1	56*	·	·	·	115*	·
COc1ccc(/C=C/C(=O)NCCCc2ccccc2)cc1	0	-21%	25%	21%	-2	-3%
CN(C)CCCN(C(=O)/C=C/c1cccs1)c1nc2ccc(F)cc2s1	-15	-19%	-30%	8.9µM*	-39	?
